TAG inh: triacylglycerol accumulation inhibition. 230,000 tested, 0.66% active. inhibition, % at 12.5 µM. AID 651582. H9c2 cells, Nile Red lipid (TAG) fluorescence; cells loaded with 200 µM oleic acid;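 active = pattern-corrected inhibition of lipid staining of at least 50% with the nuclear-stain viability signal not falling by more than 50%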;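 also: 0% = DMSO wells and 100% = triacsin C control wells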
Calpain2 inh: blocks pig calpain II enzyme activity; 220,000 tested, 0.37% active; inhibition, % at 16 µM; purified calpain II, fluorogenic peptide substrate, 30 min;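 active = inhibition above about 50%, limit read from the data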
Cardio protect: protects H9c2 cardiomyocytes from peroxide injury; H2O2 injury protection, ATPLite, 2 h; protection from H2O2 cell death, % at 20 µM; 360,000 tested, 0.63% active; AID 588492;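 active = compounds giving at least 50% protection of heart cells from peroxide-induced death in the single-dose screen, raw or plate-pattern-corrected value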;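 also: 0% = DMSO wells with peroxide and 100% = DMSO wells without peroxide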
beta cell repl: MIN6 beta-cell proliferation induction | MIN6 cells proliferation, ATPlite luminescence, 48 h; cells starved in 0.2% serum; 100% = growth in 10% serum | proliferation, % at 10 µM | 330,000 tested, 0.29% active;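 active = compounds whose signal lies at least 3.5 SD above the mean of all wells on their plate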;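 also: 0% = DMSO-treated cells in low-serum medium and 100% = 10% serum control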
aDG glyco up: alpha-DG glycosylation activation; AID 624168; activation, % at 10 µM; 360,000 tested, 0.22% active; Pro5-aDG cells, alpha-DG glycosylation AlphaScreen (IIH6); 0% Pro5, 100% B10-LARGE cell signal;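 active = activation of at least 8% versus controls, or a plate z-score of at least 8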;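 also: Pro5 are CHO cells carrying HIG-tagged alpha-DG that lacks glycosylation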
FAS TE block: FAS thioesterase (human) inhibition; 360,000 tested, 0.67% active; AID 602261; recombinant FAS-TE, OMFH fluorogenic substrate, fluorescence endpoint; inhibition, % at 15 µM;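 active = compounds whose normalised, plate-corrected inhibition of enzyme fluorescence in the single-dose primary screen is 50% or more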;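 also: 0% = DMSO with enzyme and 100% = substrate without enzyme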
Target sequence (P49327 whole entry, looked up): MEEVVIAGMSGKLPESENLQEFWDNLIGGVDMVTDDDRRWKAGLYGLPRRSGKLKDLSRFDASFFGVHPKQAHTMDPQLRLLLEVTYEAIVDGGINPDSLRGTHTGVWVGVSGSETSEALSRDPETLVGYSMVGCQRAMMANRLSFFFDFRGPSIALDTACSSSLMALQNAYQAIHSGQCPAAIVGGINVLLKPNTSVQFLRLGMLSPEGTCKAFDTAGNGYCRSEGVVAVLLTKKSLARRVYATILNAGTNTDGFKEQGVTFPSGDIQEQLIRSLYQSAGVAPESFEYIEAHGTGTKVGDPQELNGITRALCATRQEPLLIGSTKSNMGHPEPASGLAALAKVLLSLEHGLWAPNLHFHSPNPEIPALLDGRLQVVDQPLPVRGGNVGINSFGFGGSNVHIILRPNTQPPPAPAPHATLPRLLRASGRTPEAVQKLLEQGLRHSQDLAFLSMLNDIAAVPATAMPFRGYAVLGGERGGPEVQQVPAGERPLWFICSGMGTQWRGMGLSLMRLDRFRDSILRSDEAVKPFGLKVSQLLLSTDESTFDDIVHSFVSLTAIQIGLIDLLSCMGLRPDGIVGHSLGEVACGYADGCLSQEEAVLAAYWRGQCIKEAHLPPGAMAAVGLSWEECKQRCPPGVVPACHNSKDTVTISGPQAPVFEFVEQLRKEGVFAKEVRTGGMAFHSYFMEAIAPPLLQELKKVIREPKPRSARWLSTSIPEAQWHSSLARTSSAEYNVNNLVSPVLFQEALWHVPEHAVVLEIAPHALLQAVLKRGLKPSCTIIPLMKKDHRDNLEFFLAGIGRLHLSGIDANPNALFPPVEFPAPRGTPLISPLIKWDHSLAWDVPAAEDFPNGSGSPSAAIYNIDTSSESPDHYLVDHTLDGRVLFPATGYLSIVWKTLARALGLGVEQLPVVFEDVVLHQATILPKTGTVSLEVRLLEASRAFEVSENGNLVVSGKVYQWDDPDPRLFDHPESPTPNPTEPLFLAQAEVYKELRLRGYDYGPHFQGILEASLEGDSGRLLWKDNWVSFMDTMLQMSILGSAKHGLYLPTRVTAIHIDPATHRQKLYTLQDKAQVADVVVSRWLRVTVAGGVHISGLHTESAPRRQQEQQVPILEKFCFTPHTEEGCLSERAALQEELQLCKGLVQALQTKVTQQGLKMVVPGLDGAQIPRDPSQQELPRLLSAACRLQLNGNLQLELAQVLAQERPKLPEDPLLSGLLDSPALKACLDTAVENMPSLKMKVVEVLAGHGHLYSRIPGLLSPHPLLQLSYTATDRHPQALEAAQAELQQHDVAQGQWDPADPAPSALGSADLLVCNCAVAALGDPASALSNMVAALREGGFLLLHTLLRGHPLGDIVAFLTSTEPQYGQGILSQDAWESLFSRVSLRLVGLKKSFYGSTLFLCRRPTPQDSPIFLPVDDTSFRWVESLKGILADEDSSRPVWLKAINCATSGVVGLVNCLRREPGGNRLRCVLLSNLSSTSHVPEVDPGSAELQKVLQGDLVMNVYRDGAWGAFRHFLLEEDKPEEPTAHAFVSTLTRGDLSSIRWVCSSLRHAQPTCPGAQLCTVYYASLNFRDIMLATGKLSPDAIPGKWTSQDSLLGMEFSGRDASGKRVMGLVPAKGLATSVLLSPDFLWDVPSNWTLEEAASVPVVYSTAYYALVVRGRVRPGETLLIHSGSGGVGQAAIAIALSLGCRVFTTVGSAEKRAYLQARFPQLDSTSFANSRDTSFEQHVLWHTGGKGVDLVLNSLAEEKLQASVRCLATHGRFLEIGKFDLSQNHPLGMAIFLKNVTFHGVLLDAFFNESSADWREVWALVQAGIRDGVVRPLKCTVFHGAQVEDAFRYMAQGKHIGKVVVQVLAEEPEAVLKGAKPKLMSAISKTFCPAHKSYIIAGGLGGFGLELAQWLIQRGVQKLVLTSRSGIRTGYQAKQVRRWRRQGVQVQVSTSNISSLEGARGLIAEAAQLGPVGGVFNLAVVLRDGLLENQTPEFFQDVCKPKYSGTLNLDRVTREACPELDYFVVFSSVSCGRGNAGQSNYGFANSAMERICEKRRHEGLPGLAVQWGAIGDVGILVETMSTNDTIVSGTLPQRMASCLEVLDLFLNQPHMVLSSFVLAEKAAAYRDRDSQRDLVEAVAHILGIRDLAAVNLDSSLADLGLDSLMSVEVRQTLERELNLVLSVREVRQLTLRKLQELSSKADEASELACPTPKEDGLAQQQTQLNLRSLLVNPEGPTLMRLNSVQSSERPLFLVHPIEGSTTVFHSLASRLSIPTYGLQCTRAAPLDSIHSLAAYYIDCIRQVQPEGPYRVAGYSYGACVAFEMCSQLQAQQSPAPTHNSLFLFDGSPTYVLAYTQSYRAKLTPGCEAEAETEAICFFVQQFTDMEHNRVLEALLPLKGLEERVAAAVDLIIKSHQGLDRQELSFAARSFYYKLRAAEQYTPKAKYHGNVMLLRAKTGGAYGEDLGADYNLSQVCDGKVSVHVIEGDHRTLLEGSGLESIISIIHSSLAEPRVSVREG
FAS-TE inh conf: confirmation of human fatty acid synthase thioesterase inhibitors; recombinant FAS-TE, OMFH fluorogenic substrate, fluorescence; shares compounds with FAS TE block; inhibition, % at 15 µM; 2,300 tested, 45% active;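 active = compounds inhibiting the enzyme by at least 50% at 15 µM in any one of the replicates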;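 also: 0% = enzyme with DMSO only and 100% = wells lacking enzyme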
aDG conf: confirmation of alpha dystroglycan glycosylation activators; shares compounds with aDG glyco up; Pro5-aDG cells, alpha-DG glycosylation, IIH6 AlphaLISA; scaled to LARGE-overexpressing B10 cells as 100%; activation, % at 10 µM (by protocol); 600 tested, 17% active;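 active = activation of at least 7% in one or more replicates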;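 also: cells exposed to compound for two days before detection; 0% = DMSO-treated Pro5 cells and 100% = DMSO-treated B10-LARGE cells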
H9c2 TAG conf: triacylglycerol accumulation inhibition, confirmation; shares compounds with TAG inh; H9c2 lipid accumulation, Nile Red fluorescence; cells loaded with 200 µM oleic acid; inhibition, % at 12.5 µM; 990 tested, 71% active;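 active = mean inhibition across replicates of 40% or more; inactive = mean inhibition below 40%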;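 also: plate controls were DMSO only wells for no effect and Triacsin C treated wells for full effect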
* marks the source's active call; other numbers are inactive results; i = inactive; x = no result shown. In the library only some 2.3% were active in any assay of this set; here they are far more common.

SMILES	TAG inh	Calpain2 inh	Cardio protect	beta cell repl	aDG glyco up	FAS TE block	aDG conf	others
COc1cc(OC)cc(C(=O)Nc2cccc(N3CCCC3)c2)c1	x	-25.6	4.5	-1.5	3.7*	-2.7	1.8
O=C(COc1ccccc1Br)NCCC1=CCCCC1	3.0	x	-6.1	-1.3	3.6*	17.7	-0.8
C[C@H](O)[C@@H]1CN2CCc3c([nH]c4ccc(-c5ccc6c(c5)OCO6)cc34)[C@@H]2C[C@@H]1N(C)C(=O)Nc1cc(Cl)cc(Cl)c1	69.7*	x	-5.9	x	0.3	31.7	x	H9c2 TAG conf=89.4*
O=C1c2ccccc2C(c2nnnn2-c2ccc3c(c2)OCCO3)N1CCOc1ccccc1 (centres undefined)	x	x	x	x	0.2	1.1	x
COc1ccc(OC)c(C(=O)N(C[C@H]2CC[C@@H]([C@@H]3CC[C@H](CO)O3)O2)C(C(=O)NC(C)(C)C)c2ccc(-c3ccccc3)cc2)c1 (some centres undefined)	7.1	x	0.1	x	5.8*	6.7	0.7
CCCCC(c1nc2ccccc2[nH]1)n1c(=O)c(-c2ccccc2)nc2cc(C)c(C)cc21 (centres undefined)	x	x	-2.1	x	0.3	16.5	x
COc1ccc(OC)c(NC(=O)N[C@@H](Cc2ccccc2)C(=O)O)c1	x	2.6	3.9	2.5	5.9*	-5.9	0.3
Cn1c(SCC(=O)N2CCCc3ccccc32)nnc1-c1ccccc1	x	-22.1	2.8	-2.4	3.7*	-9.1	0.5
Cc1cc(-c2csc(NC(=O)c3ccc(S(=O)(=O)N(C)C)cc3)n2)c(C)n1-c1ccccc1	x	-29.0	-7.2	-2.5	9.4*	5.3	-1.3
CCOc1ccc(N2CC(C(=O)N3CCN(c4ccccn4)CC3)CC2=O)cc1 (centres undefined)	-34.4	x	-2.3	0.3	10.5*	-9.6	10.3*
O=C(O)c1ccc(CSc2nnc(-c3ccccc3)n2-c2ccccc2)cc1	-1.3	23.6	0.1	-0.4	-0.1	-5.6	x
COc1ccc(CCNc2nc(C)nc3c2oc2ccccc23)cc1OC	-30.5	-42.8	-26.9	-5.9	6.0	-0.9	x
CCc1nc(CN2CCCC(C(=O)c3ccc4c5c(cccc35)CC4)C2)c(C)[nH]1 (centres undefined)	23.2	-462.3	-9.3	-5.9	7.3*	-0.7	-0.6
O=C1C2CCC(C2)C1CN1CCOCC1 (centres undefined)	0.1	x	5.2	x	12.6*	-7.4	-0.8
CCN1C(=O)[C@H]2[C@@H](c3ccc(C)cc3)N3C(=O)N(c4cccc(Cl)c4)C(=O)[C@@]3(Cc3ccccc3)[C@H]2C1=O	x	x	0.7	-2.7	0.1	27.3	x
CCNC(=O)Nc1cc(S(=O)(=O)Nc2ccc(OC)cc2)ccc1N1CCOCC1	-50.1	x	-25.0	-7.5	4.9*	-0.3	-0.5
O=C(CC1C[C@H](C(=O)N2CCCCC2)[C@@]2(CCc3ccccc3)c3[nH]c4ccccc4c3CCN2C1=O)NCc1cccc(C(F)(F)F)c1 (some centres undefined)	91.0*	x	-9.2	-5.0	0.3	53.9*	x	FAS-TE inh conf=29.2;H9c2 TAG conf=88.0*
COc1cccc(N2CCN(c3ccc([N+](=O)[O-])cn3)CC2)c1	x	x	0.5	0.8	3.4*	15.9	-0.3
O=[N+]([O-])c1ccc(Cl)c(NC2=NCCCCC2)c1	x	x	-2.3	-2.1	-0.1	-0.5	x
C(=N\Nc1nc(-c2ccccc2)cs1)/c1cccnc1	x	24.5	23.1	-0.7	-0.2	7.4	x
COc1ccc(-c2noc(C3CCCN(S(=O)(=O)c4cccc(Cl)c4)C3)n2)cc1OC (centres undefined)	x	-15.5	0.8	-2.7	0.0	47.1	x
CN1/C(=C\C=C2/SC(=S)NC2=O)C(C)(C)c2ccccc21	-72.1	-45.2	-24.8	-6.1	0.7	-152.7	x
O=C(NCC[C@@H]1CC[C@@H](NS(=O)(=O)c2ccccc2)[C@@H](CO)O1)c1cc(Cl)cc(Cl)c1	x	x	x	x	7.7*	x	-0.1
COc1ccc(CCNC(=O)c2ccc3c(c2)NC(=O)C(CSCc2cc(C)ccc2C)N3)cc1OC (centres undefined)	x	x	x	-1.7	x	x	x
CCc1nc2ccc(C(=O)Nc3ccc(OC)c(OC)c3)cn2c1N(C)Cc1nccs1	14.1	x	16.4	x	-0.4	-2.0	x
SMILES	TAG inh	Calpain2 inh	Cardio protect	beta cell repl	aDG glyco up	FAS TE block	aDG conf	others
Cn1nc(C(=O)O)c(=O)n(C)c1=O	0.4	x	-2.2	x	-0.1	-4.7	x
Cc1c(O)ccc2c3c(c(=O)oc12)CCCC3	0.2	i	37.7	2.7	0.1	-4.5	x
c1cncc(-c2nnc(-c3cccnc3)nn2)c1	-1.2	26.0	-15.9	-6.0	13.0*	-4.3	7.6*
CC1CCCC(C)N1C(=O)CSc1nnnn1Cc1ccccc1 (centres undefined)	-5.3	-45.0	7.4	-1.1	5.6*	-4.4	-0.7
COc1ccc(C=O)cc1COc1ccc(F)cc1F	5.9	-102.3	-11.6	-2.1	0.3	14.8	x
CCc1ccc(/C=N/NC(=O)c2cc(C3CC3)nc3ccc(Br)cc23)s1	60.4*	-25.4	19.5	-3.3	-0.2	26.5	x	H9c2 TAG conf=40.4*
Cc1cc(OC(=O)c2c(C)cc(OC(=O)c3c(C)cc(O)cc3O)cc2O)cc(O)c1C(=O)O	x	x	-7.0	-0.6	6.1*	-7.0	0.2
COc1ccc(C2C(C(=O)N3CCN(C)CC3)c3ccccc3C(=O)N2C2CCCCC2)cc1 (centres undefined)	25.5	18.2	1.2	0.0	0.1	2.0	x
Cc1onc(-c2ccccc2)c1C(=O)N/N=C/c1ccc([N+](=O)[O-])s1	x	10.0	-8.2	-5.2	6.0*	-9.2	3.1
CC[C@@]12C(=O)N(c3cccc(C)c3)C(=O)N1[C@H](c1ccc(OC)cc1)[C@@H]1C(=O)N(C(C)(C)C)C(=O)[C@@H]12	-4.3	x	10.3	-2.3	0.0	4.3	x
COC(=O)C(Cc1ccc(O)cc1)NC(=O)C1CCN(S(=O)(=O)c2ccc(C)cc2)CC1 (centres undefined)	x	x	1.6	-0.5	-0.1	6.6	x
CC(C)Cc1cc(CN2CCC(CO)(Cc3cccc(C(F)(F)F)c3)CC2)[nH]n1	1.2	-42.5	-15.4	-5.7	10.0*	-0.1	3.6
N#C/C(=C\c1ccc(O)c([N+](=O)[O-])c1)c1nc2ccccc2s1	x	0.7	-30.2	x	0.4	19.7	x
CC(C)c1ccc(NC(=O)C2=CC=CN3CCS(=O)(=O)N=C23)cc1	27.1	x	-9.0	-2.8	-0.4	1.4	x
O=C(Cc1ccc(NC(=O)C2CCCN(C(=O)C3CCC3)C2)cc1)Nc1cccc(C(=O)N2CCCC2)c1 (centres undefined)	-4.1	x	-14.0	x	-0.1	-8.3	x
c1ccc2c(N3CCCCC3)ncnc2c1	-12.0	-2.9	-16.0	-1.3	1.2	-8.1	x
CCC[C@@H](CN[C@@H](CNC)[C@H](C)CC)NCC1CCC(C(C)(C)C)CC1 (some centres undefined)	127.3*	x	-26.6	-8.9	1.8	-10.0	x	H9c2 TAG conf=88.8*
